Measured values as given in PubChem BioAssay AID624354 (Sanford-Burnham Center for Chemical Genomics, 2012).
About 3,800 (1.1%) of roughly 360,000 compounds were called active. The entries come from a sample that favours actives as a whole. Values without a mark were called inactive.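 How the source made its calls: active means compounds causing at least 50% loss of cell viability in the single-dose screen, relative to plate controls; inactive means the rest.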

test: viability loss with TRAIL in NB7+C8 cells, primary screen, TRAIL sensitizer project, cell-based, ATPlite luminescence (AID 624354); settings: at 10 µM, active compounds read high

Structure (SMILES) | inhibition (viability loss, TRAIL sensitization)
Brc1ccc(C2CC(c3ccccc3)=Nc3ccccc3N2)cc1 (stereo unspecified) | 24.3%
Cc1nc(-c2ccc(NC(=O)c3cccs3)cc2)cs1 | 81% (active)
COc1ccc(-c2cc3ccc(OCc4nn[nH]n4)cc3oc2=O)cc1 | 56.7% (active)
Cc1ccc(NC(=O)CCC(=O)N2CCC(c3ccccc3)=N2)cc1S(=O)(=O)N1CCCCC1 | 18.8%
N#CCCN(C(=S)Nc1ccc(Cl)c(Cl)c1)C1CCCCC1 | -41.1%
CCc1c(C)c2ccc(OC3CCCCC3=O)cc2oc1=O (stereo unspecified) | -0.131%
CC1CCCC(NC(=O)c2cc(-c3ccncc3)nc3ccccc23)C1C (stereo unspecified) | 11.9%
Cc1cc(C(=O)NCCc2ccc(Cl)cc2)c(C)o1 | -14.9%
Cn1c(NCc2cccnc2)nc2cc(-c3ccc(F)cc3)sc2c1=O | 12.2%
O=C(NNS(=O)(=O)c1ccccc1)c1cnn(-c2ccc(Cl)cc2)c1C(F)(F)F | 18.4%
CCOC(=O)C1=C(O)/C(=C/c2cc(C)n(-c3ccccc3)c2C)N=C1C | -20.2%
N#Cc1ccc(C(=O)Nc2nc(-c3cccs3)c(C(=O)C(F)(F)F)s2)cc1 | 53.5% (active)
CC(=O)[C@@]12O[C@@H]1C[C@H]1[C@@H]3CC[C@H]4C[C@@H](O)CC[C@]4(C)[C@H]3CC[C@@]12C | 0.527%
O=C(CN1CCN(S(=O)(=O)c2ccc(Cl)s2)CC1)NCc1ccc(Cl)cc1 | 15.3%
CN(C)C1=NC[C@H](Cc2ccccc2)N1CCc1ccc(F)cc1 | 6.59%
CCOC(=O)C1=C(C)NC(C)=C(C(=O)OCC)C1C1=COCCO1 | -19.1%
Cc1cccc2c1-c1sc(C(=O)NCCCN3CCc4ccccc4C3)cc1CO2 | 11.6%
Cc1nc2cc(NCc3cccs3)ccc2n1C | 2.96%
CCOc1ccc2nc(N(CCCN(C)C)C(=O)c3ccc(C(=O)c4ccccc4)cc3)sc2c1 | 84.6% (active)
C=CCN(CC=C)C(=O)COC(=O)c1n[nH]c2ccccc12 | 9.77%
N#Cc1ccc(CN2CCN(CC(=O)Nc3ccccc3C(=O)NC3CC3)CC2)cc1 | -1.82%
COc1ccc(-n2nnnc2SCC(=O)c2ccc(OC)c(OC)c2)cc1 | -16.3%
O=C(c1ccc(F)cc1)n1c(=S)nc2ccccn21 | 83% (active)

Structure (SMILES) | inhibition (viability loss, TRAIL sensitization)
CCc1ccc(-c2cc(C(=O)NN3CCN(C)CC3)c3ccccc3n2)cc1 | 58.3% (active)
CC(=O)Nc1ccc(C(=O)N(C2=NC(C)CS2)c2ccc(Cl)cc2)cc1 (stereo unspecified) | 0.911%
COC(=O)c1cccc(C(=O)N2CCCC(Nc3ccc4c(c3)OCCO4)C2)c1 (stereo unspecified) | -3.93%
Cc1nnc(SC(C(=O)Nc2cc(Cl)cc(Cl)c2)c2ccccc2)[nH]c1=O (stereo unspecified) | -3.74%
O=[N+]([O-])c1ccc2oc(-c3cccc(O)c3)nc2c1 | 24.5%
O=c1[nH]c(CCl)nc2cc(-c3ccc(Cl)cc3)sc12 | 94.8% (active)
Cc1ccc(-c2ccnc3[nH]n(-c4ccccc4)c(=O)c23)cc1 | -11.3%
Cc1ccc(-c2nc(-c3cccnc3)sc2CC(=O)Nc2ccc(C)c(Cl)c2)cc1 | 18.7%
O=C(NNC(=O)c1cc(S(=O)(=O)N2CCCCC2)ccc1Cl)c1ccccc1O | 14%
COc1cc2nnn(-c3ccncc3)c2cc1OC | -16.3%
O=c1oc(/C=C/c2ccccc2)nc2ccccc12 | 77.8% (active)
COc1nnc(-c2ccc(C)c(S(=O)(=O)N(C)C)c2)c2ccccc12 | -6.56%
Cc1ccc(C(=O)N/C(=C/c2ccco2)C(=O)NCCc2c[nH]c3ccccc23)cc1C | -2.25%
COc1ccc(CCN2CNc3c(c(=O)n(C)c(=O)n3C)C2)cc1OC | 7.29%
Cc1ccsc1C(=O)OCC(=O)c1cc(C)n(CC2CCCO2)c1C (stereo unspecified) | 75.4% (active)
C/C(=N\NC(=O)c1cc(-c2ccc(O)cc2)nc2ccccc12)c1cccnc1 | 3.5%
COc1ccc(C2CC(c3ccccc3)=NN2C(=O)CSc2nccc(=O)[nH]2)cc1 (stereo unspecified) | 25.2%
COc1cccc(-n2c(=O)c3c(C)c(C(=O)N(C)C)sc3n(CC(=O)NCCc3ccc(OC)c(OC)c3)c2=O)c1 | -6.94%
COc1ccc(-c2nc3ccc(Br)cn3c2Cc2ccc(C)cc2)cc1OC | 3.92%
COc1ccc(C2=Nc3ccccc3NC(=O)C2N(C(=O)c2cc3ccccc3[nH]2)c2ccccc2)cc1 (stereo unspecified) | -7.09%
CCN(C(=O)CN1C(=O)/C(=C/c2ccc(F)cc2)SC1=S)C1CCS(=O)(=O)C1 (stereo unspecified) | -9.46%
O=C(NCc1ccccc1)C1C(=O)N(Cc2ccccc2)C(=O)C1C1(O)CCCC1 (stereo unspecified) | -9.54%
CCc1nnc(NS(=O)(=O)c2ccc(NC(=O)c3cccc(OC(F)(F)C(F)F)c3)cc2)s1 | -18.2%

Structure (SMILES) | inhibition (viability loss, TRAIL sensitization)
O=C1CSC(c2ccc(Cl)cc2)N1 (stereo unspecified) | 0.721%
COc1ccc(NC(=O)CN2C(=O)COc3ccc(S(=O)(=O)N4CCOCC4)cc32)cc1 | 4.01%
Cc1ccc2cc(CCNC(=O)c3ccc4c(c3)OCO4)c(=O)[nH]c2c1 | 1.68%
Cc1nc(C(F)(F)F)ccc1C(=O)N1CCC1(C)C(=O)NS(=O)(=O)c1ccccc1 (stereo unspecified) | -0.681%
COCCn1c(SCC(=O)Nc2nc(C)cs2)nnc1C(C)C | -5.23%
COc1ccc(C(=O)Nc2ccc(-n3nncc3C(C)(C)C)cc2)cc1 | -20.3%
CN(C)CCCN(C(=O)c1ccc(S(=O)(=O)N2CCCc3ccccc32)cc1)c1nc2ccc(F)cc2s1 | 49.7% (active)
COCc1cc(=O)oc2cc(NS(=O)(=O)c3ccc(C)cc3)ccc12 | 2.58%
O=C(OC12CC3CC(CC(C3)C1)C2)c1ccc(NCc2cc(O)ccc2O)cc1 | 86.4% (active)
COc1ccc2sc(-c3ccc(S(C)(=O)=O)cc3)c(C#Cc3cncn3C)c2c1 | 54.7% (active)
OC[C@@H]1CN(Cc2ccc(Cl)cc2)C[C@H](n2cnc3c(NCc4ccncc4)ncnc32)O1 | 0.808%
Cc1cccc(NS(=O)(=O)c2ccc(C)c(C(=O)NCc3cccnc3)c2)c1 | -5.47%
CS(=O)(=O)c1ccc(C(=O)NNC(=O)c2cccs2)cc1 | -3.16%
C[C@H]1NS(=O)(=O)c2cc(Cl)ccc2O[C@@H]1c1ccccc1 | 11.6%
COc1cc(/C=N/Nc2nn3cnnc3c3ccccc23)cc(OC)c1OC | 69.3% (active)
COc1ccc(CCc2nnc(CCC(=O)NCc3cnn(-c4ccccc4C)c3)o2)cc1 | 2.59%
ClC1(Cl)CC1CSc1ncn[nH]1 (stereo unspecified) | -13.6%
CCn1cc(CNC(=O)c2cc([N+](=O)[O-])c(C)c([N+](=O)[O-])c2)cn1 | 24.5%
O=C(Cc1nc2ccccc2[nH]c1=O)c1ccc(Cl)cc1 | 60.2% (active)
NC(=O)COc1ccc(/C=N/NC(=O)C2CCCN2S(=O)(=O)c2ccc(Cl)cc2)cc1 (stereo unspecified) | -8.47%
Cc1nc2ccc(N)nc2nc1C | 6.29%
COc1ccc2occ(C(=O)c3ccc(N=C(C)N(C)C)cc3)c2c1 | 10.5%
O=C(C(=O)N1CCC(c2ccccc2)CC1)c1ccccc1 | -9.02%

Structure (SMILES) | inhibition (viability loss, TRAIL sensitization)
Cc1ccc(S(=O)(=O)N(C)C)cc1NC(=O)c1ccc(-n2cncn2)c([N+](=O)[O-])c1 | -6.94%
COc1cc(C=NC2CCCCC2)ccc1O | -2.08%
CC1CCc2c(sc3c2C2=NS(=O)(=O)CCN2C=N3)C1 (stereo unspecified) | -12.9%
COc1ccc(C(C)NC(=S)NC2CCCCC2)cc1OC (stereo unspecified) | -10.3%
CC1CN(S(=O)(=O)c2ccccc2)C(C)CN1S(=O)(=O)c1ccccc1 (stereo unspecified) | 7.64%
CC(=O)Nc1cccc(C(=O)OCC(=O)NCc2cc(C)c(O)c(C)c2)c1 | -2.97%
CCCCc1nc(NCCN)c(C#N)c2c1CSC(C)(C)C2 | 57.7% (active)
C=CCn1c(C)cc(C2=NNC(=NCC)SC2)c1C | 92.8% (active)
Cc1ccc(/C=C2\CCn3c2nc2cc(C(=O)O)ccc2c3=O)c(C)c1 | 5.96%
Cc1oc2c(F)c(F)c(F)c(F)c2c1S(=O)(=O)Nc1cccc(C(F)(F)F)c1 | 29.6%
C[C@H]1COc2cc(N3CCSCC3)ccc2S(=O)(=O)N1 | -6.12%
O=C(NC1CCCCC1)c1ccc(CNc2c(N3CCOCC3)c(=O)c2=O)cc1 | -0.739%
COc1cc(NC(=O)Nc2ccc(C)cc2)cc([N+](=O)[O-])c1 | 3.5%
COc1ccc(C(=O)NC(C)Cn2nc(C)cc2C)cc1OC1CCN(C(C)=O)CC1 (stereo unspecified) | 8.29%
O=C(CCl)N(Cc1cccc([N+](=O)[O-])c1)c1cccc(Cl)c1 | 92.3% (active)
CCOC(=O)c1c(NC(=O)CCl)sc(C(=O)N(CC)CC)c1C | 92.5% (active)
CN1CCC(CN)(N2CCN(c3ccccc3)CC2)CC1 | 6.93%
COc1cccc(C(NC(C)=O)c2nc(-c3ccccc3OC)cs2)c1 (stereo unspecified) | 2.76%
CCOC(=O)N1CCN(S(=O)(=O)c2ccc(C(=O)Nc3ccc(F)cc3F)cc2)CC1 | 4.58%
O=C(/C=C/c1ccc([N+](=O)[O-])o1)NNC(=O)c1ccc(F)cc1 | 32.1%
C/C(=N\NC(=O)c1ccc(C)cc1)C1C(=O)c2ccccc2C1=O | 8.6%
COc1cccc2c1C(=O)c1c(O)c3c(c(O)c1C2=O)CC(O)(C(C)=NNC(=O)c1ccc(Cl)c(Cl)c1)CC3OC1CC(N)C(O)C(C)O1 (stereo unspecified) | 55.5% (active)
